# A selection: hits, their analogues and other compounds. The true share with any hit is near 2.6%.
# A549 viability: kills or reduces viability of A549 cells in Nrf2 counter-screen; A549 ARE-Fluc cells, CellTiter-Fluor viability, 18-24 h; 0.16% of 390,000 active; Potency, µM (titrated, usually from 46 µM), usual class: inhibitors
#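 Cytotoxicity counterscreen: CellTiter-Fluor fluorescence was measured in A549 ARE_Fluc cells after 18-24 h of compound exposure in a concentration series. The subsequent BugLite luminescent read reports ARE-luciferase activity.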
# CCT modulator: changes cytosolic chaperonin activity | purified chaperonin ATPase assay, HTRF ADP detection, 30 min | activity change, % (concentration not given with the values), hits read low | 0.3% of 360,000 active; in the data active means activity change below about -30%
#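 First, chaperonin was dispensed at 40 nM or 20 nM final depending on batch activity. Next, compounds were pinned at 76 uM and ATP added at 10 uM. After 30 min at 37 °C, ADP detection reagents ran 30 min at ambient temperature.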
# Nrf2 block: Nrf2 pathway inhibition; A549 ARE-Fluc reporter, luciferase luminescence, 18-24 h; Potency, µM (top dose mostly 46 µM), most hits filed as inhibitors; 2.1% of 360,000 active; AID 504444; further: nearly all actives have a fitted effect of over 60% in size
#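 Cells were seeded and rested 2 h, then exposed to compounds for 18-24 h. CellTiter-Fluor was read first as a viability measure. BugLite was added 15 min before the final luminescent read of ARE-luciferase activity in A549 cells.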
# TCR activator: activates T cell receptor signaling | primary human leukocytes, anti-CD3, IL-2 HTRF, 48 h | Potency, µM (titrated, usually from 9.22 µM), most hits filed as activators | AID 504894 | 330,000 tested, under 10 active
#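 Activity was scored as IL-2 release from primary human leukocytes given only a TCR signal (a-CD3 beads) plus compound for 48 hr. Detection used a two-antibody HTRF format read at 665nm.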
# Nrf2 activator: activates Nrf2 signaling. AREc32 ARE-luciferase reporter (MCF7-derived line), luminescence, 24 h. Potency, µM (series often up to 46.1 µM), most hits filed as activators. 0.31% of 410,000 active; further: nearly all actives have a fitted effect of over 65% in size
#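 Nrf2 activation is followed as ARE-luciferase induction in the AREc32 line after one day of compound treatment; luminescence is read with Steady-Glo.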
# AT treatment: candidate therapy for ataxia-telangiectasia; F2112 A-T fibroblasts, KAP-1 phosphorylation AlphaLISA; neocarzinostatin DNA damage 30 min before lysis; Potency, µM (doses to about 57.5 µM), most hits filed as activators; 0.19% of 320,000 active; AID 485349; further: nearly all actives have a fitted effect of over 45% in size
#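 ATM-like activity read as KAP-1 phosphorylation via AlphaLISA donor/acceptor antibody pairs after lysis and 6 hr at 25C. Cells were ATM-null patient fibroblasts (F2112, hTERT), dosed 60 min, then exposed to the DSB inducer NCS for 30 min.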
# A number is an active result; 0 = inactive; ? = inconclusive; - = not tested or not shown; [ ] = remark or other dose. Unless noted, the call rests on the fitted dose curve; in most records, active means well fitted curve in the direction sought with a large enough effect; inconclusive means small, poorly fitted or top-dose-only effect, or another doubt; inactive means no such curve, though single readings can be large; an effect the other way counts as inactive or inconclusive.
SMILES,A549 viability,CCT modulator,Nrf2 block,TCR activator,Nrf2 activator,AT treatment
COC(=O)c1c(C)oc2ccc(N(C(=O)c3ccncc3)S(=O)(=O)c3ccc(C)cc3)cc12,?,0,10µM,0,0,0
COc1ccc(Cn2c(=O)[nH]c3cc(C(=O)N4CCN(Cc5ccccc5)CC4)ccc3c2=O)cc1,0,0,23µM,0,0,0
Cc1ccc(/C=C2\SC(=S)N(CCCC(=O)Nc3ccccc3C(=O)O)C2=O)cc1,0,0,15µM,0,0,0
COc1cc(OC)c(NC(=S)Nc2cc(Cl)cc(Cl)c2)cc1Cl,0,0,21µM,0,0,0
COc1ccc(NC(=O)c2cc3c(Cl)nc4ccccc4c3s2)cc1OC,0,0,10µM,0,0,0
Nc1ccc(-c2cnc(N)c(C(=O)c3cccnc3)n2)cn1,?,0,15µM,0,0,-
CC(=O)c1cccc(-n2nnnc2SCC(=O)Nc2ccccc2N2CCCCC2)c1,0,0,23µM,0,0,0
O=C(C1CCN(S(=O)(=O)c2ccc3c(c2)OCCO3)CC1)N1CCc2ccccc21,0,0,14.6µM,0,0,0
Cc1nnc(SCC(=O)NC23CC4CC(CC(C4)C2)C3)n(N)c1=O,0,-42,0,0,0,0
CC1(C)CC(=O)C=C(Nc2ccc([N+](=O)[O-])cc2)C1,0,0,0,0,0[9.22 µM],0
CCc1ccc(NC(=O)c2sc3nc(C)c(Cl)c(C)c3c2N)cc1,0,-,3.7µM,-,0,-
CCOC(=O)c1cc(-c2ccccc2)nn1-c1ccccn1,0,0,0,-,0,0
Cc1ccc(CNC(=O)c2ccc(Cn3c(SCc4ccccc4F)nc4cccnc43)cc2)cc1,0,-,?,-,0,-
COc1ccc(-c2nnc(SCC(=O)NC(C)c3ccccc3)o2)cc1 (stereo not given),0,-50,0,0,0,0
CC1CCN(S(=O)(=O)c2ccc3c(c2)CCC(=O)N3CC(=O)Nc2cccc(C#N)c2)CC1,0,-,-,-,0,0
COc1ccc(CCNC(=O)C(C)n2c(=O)cc(C(F)(F)F)c3c(C)nn(C)c32)cc1OC (stereo not given),0,-,0,-,0,-
CCc1ccc(CNC(=O)COc2cc(=O)n(CC)c3ccccc23)cc1,0,-,0,-,0,-
CCC1COCCS(=O)(=O)N1Cc1ccccc1C (stereo not given),0,0,0,0,0,0
CC(=O)N1c2ccc(S(=O)(=O)NCC3CCC(C(=O)NC4CCC(C)CC4)CC3)cc2CC1C (stereo not given),0,0,16.4µM,0,0,0
CCc1cccc(NC(=O)CN2c3ccccc3S(=O)(=O)c3ccccc32)c1,0,-,0,-,0,-
Nc1nc(N)c(Cc2ccc(Cl)cc2Cl)c(N)n1,0,0,18µM,0,0,0
COc1cccc(C2c3c(ncn(-c4ccc(F)cc4)c3=N)Oc3ccc4ccccc4c32)c1 (stereo not given),0,-,?,-,-,-
Cc1ccc(-c2noc(-c3ccccc3OCC(=O)Nc3ccccc3[N+](=O)[O-])n2)cc1,0,-,?,-,0,-
CC(=O)c1sc2nc(C)c3c(c2c1N)CCCC3,0,0,?,0,0,35µM
CCOc1cccc(-c2c(C(=O)N/N=C/c3sccc3C)nnn2-c2nonc2N)c1,0,0,16.4µM,0,0,0
SMILES,A549 viability,CCT modulator,Nrf2 block,TCR activator,Nrf2 activator,AT treatment
O=C(CNC(=O)C1CCCCC1)OCC(=O)c1ccc(C2CCCCC2)cc1,0,-,0,-,-,-
CCN(CC)S(=O)(=O)c1ccc(C)c(NC(=O)CNc2cccc(S(=O)(=O)N3CCCC3)c2)c1,0,0,?,0,0,0
O=S(=O)(c1ccccc1OC(F)(F)F)N1CCN(c2ccnc3cc(Cl)ccc23)CC1,0,0,?,0,0,0
CCCNC(=O)C1(C)CCCN(C(=O)c2sccc2C)C1 (stereo not given),-,0,-,-,0[9.22 µM],-
CCCCN(CCCC)S(=O)(=O)c1ccc(C(=O)Nc2sc3c(c2C(N)=O)CCN(CC)C3)cc1,0,-,-,-,0,-
CC(C)c1ccc2c(c1)C(c1ccc(N3CCOCC3)cc1)=NNC(c1cccs1)=N2,0,0,0,0,0,0
COc1ccc(NS(=O)(=O)c2ccc(N3CCOCC3)c(NC(=O)c3ccc(F)cc3)c2)cc1,0,0,9.2µM,0,0,0
Cc1cccc(N2CCN(S(=O)(=O)c3ccc4c(c3)NC(=O)CO4)CC2)c1C,0,0,0,0,0,0
Cc1ccc(CNC(=O)c2nc(SCc3ccccc3F)ncc2Cl)cc1,0,-,0,-,0,-
CCCC(=O)NC(=S)Nc1ccc(N2CCN(C(=O)c3cccs3)CC2)cc1,0,0,15µM,0,0,0
CCOC(=O)c1cccc(NC(=O)c2cccnc2)c1,0,0,-,-,0,0
CC(Sc1nc2ccccc2c(=O)n1CC1CCCO1)C(=O)N(C)c1ccccc1 (stereo not given),0,0,?,0,0,0
CCN1c2ccccc2NC2N=C(OC)C(c3ccccc3)C21 (stereo not given),21µM,0,?,-,0,0
O=S(=O)(Nc1cccc2ccccc12)c1cccs1,0,0,0,0,0,0
COC(=O)c1ccc(NC(=O)c2ccc3nccnc3c2)cc1,0,0,0,0,0,0
Cc1ccc2nc(N/N=C\c3ccc([N+](=O)[O-])o3)nc(-c3ccccc3)c2c1,23µM,0,?,0,0,0
COc1ccc(OC)c(C(=O)COC(=O)c2ccc(C)o2)c1,0,0,0,0,13µM,0
CC1CCN(C(=O)COC(=O)CCCN2C(=O)c3cccc4cccc(c34)C2=O)CC1,0,-94,0,0,?,0
C/C(O)=C\c1nc2ccccc2oc1=O,0,0,0,0,15.8µM,0
COc1ccc(N(CC(=O)NCc2ccco2)C(=O)CNS(=O)(=O)c2ccc(Cl)cc2)cc1,0,0,0,0,0,0
N#Cc1cccc(S(=O)(=O)N2CCN(c3ccnc4cc(Cl)ccc34)CC2)c1,0,0,10.3µM,0,0,0
Cc1ccc(S(=O)(=O)C2(S(=O)(=O)c3ccc(C)cc3)CC2)cc1,0,0,23µM,0,0,0
O=S(Cc1cc(Oc2ccccc2)nc(-c2ccccc2)n1)c1ccccc1 (stereo not given),0,0,10µM,0,0,0
COc1cc(NC(=O)CSc2cc(=O)n(C)c3ccccc23)cc(OC)c1OC,0,-,20.6µM,-,0,-
COc1cccc(C2c3c(ncn(-c4ccccc4C)c3=N)Oc3ccc4ccccc4c32)c1 (stereo not given),0,-,0,-,-,-

# High-throughput results (PubChem)
